Our source for the Potency and outcome values is PubChem BioAssay (Tox21).

SMILES strings stand for the structures. Results filed as inconclusive are left out. Where a structure was tested more than once in an assay, its records may differ in their call. Calls of active or inactive are those of the source. Unless noted, calls follow the shape of the dose curve; as a rule, active = well fitted curve in the direction sought with a large enough effect in the repeat runs; inconclusive = weak or mixed curves; inactive = no such curve, though single readings can be large; an effect the other way counts as inactive or inconclusive.

Test [1] is described as follows: qHTS assay for small molecules that induce genotoxicity in human embryonic kidney cells expressing luciferase-tagged ATAD5 (AID 651632). Also: nearly all actives have a fitted effect of over 15% in size. The gist of the method: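 Quantitative HTS in HEK293T expressing luciferase-tagged ATAD5, whose levels rise upon DNA damage. Exposure ran 16 hr at 37C and 5% CO2, with luminescence read 30 min after Amplite addition at room temperature.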
Background: qHTS replaces the single test concentration by a dilution series.

Test [2] can be described thus: qHTS assay for small molecule agonists of the p53 signaling pathway - cell viability (AID 651633; calls by dose curve; also: nearly all actives have a fitted effect of over 30% in size; also: potency is read from the fitted curve at half-maximal effect). The gist of the method: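 Viability counter-read: CellTiter-Glo luminescence (30 min, room temperature) in the same p53RE-bla plates. These plates had been exposed to compounds for 16 h at 37 C.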
Test [3] in a line: qHTS assay for small molecules that induce genotoxicity in human embryonic kidney cells expressing luciferase-tagged ATAD5 - cell viability (AID 651634; calls by dose curve; also: nearly all actives have a fitted effect of over 25% in size; also: potency is read from the fitted curve at half-maximal effect). The procedure, abridged: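 After 15.5 hr incubation with compound at 37C, 5% CO2, HEK293T ATAD5-luciferase cells received CellTiter-Fluor reagent; fluorescence intensity was quantified following 30 min at 37C.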
Test [4] can be described thus: qHTS assay for small molecule disruptors of the mitochondrial membrane potential - cell viability (AID 720634; calls by dose curve;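 also: human HepG2 liver cancer cells; series mostly up to about 83 µM; nearly all actives have a fitted effect of over 20% in size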). The procedure, abridged: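 ATP-based luminescent viability readout (CellTiter-Glo, 30 min, room temperature) in HepG2 cells multiplexed with the m-MPI membrane potential dye; compound exposure lasted 1 hr at 37 C.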
Test [5] can be described thus: qHTS assay for small molecule disruptors of the mitochondrial membrane potential (AID 720635). The gist of the method:
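Mitochondrial membrane potential tracked with Mito-MPS dye, red aggregates (ex 540/em 590 nm) against green monomers (ex 490/em 535 nm). Compound treatment 1 hr at 37C, dye 30 min in HepG2.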

A short description of test [6]: qHTS assay to test for compound auto fluorescence at 590 nm (red) in HepG2 cells (AID 720674). The procedure, abridged:
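We screened compounds on adherent HepG2 cells, incubating them for an hour at 37 C in 5% CO2 before reading emission at 590 nm under 540 nm excitation; values reflect equivalence to Rose Bengal sodium fluorescence.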

Test [7] in a line: qHTS assay to test for compound auto fluorescence at 535 nm (green) in HepG2 cells (AID 720675).
Test [8] in a line: qHTS assay to test for compound auto fluorescence at 460 nm (blue) in HEK293 cells (AID 720678). The gist of the method:
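HEK293 cells (2,000/well, medium with 10% dialyzed FBS) attached 4-5 hr, then exposed to compound overnight at 37C, 5% CO2. Blue fluorescence read at 405/460 nm, with triamterene as reference fluorophore.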

The nature of test [9]: qHTS assay to test for compound auto fluorescence at 590 nm (red) in HEK293 cells (AID 720679). The procedure, abridged:
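HEK293 cells (2,000/well, 10% dialyzed FBS) attached 4-5 hr, then dosed with compound or DMSO and incubated overnight at 37C, 5% CO2. Red fluorescence read at 540/590 nm, Rose Bengal sodium as reference fluorophore.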

Test [10] is described as follows: qHTS assay to test for compound auto fluorescence at 535 nm (green) in HEK293 cells (AID 720680).
A short description of test [11]: qHTS assay to test for compound auto fluorescence at 460 nm (blue) in HEK293 cell free culture (AID 720681). The gist of the method: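 Blue fluorescence (Ex 405/Em 460 nm, triamterene-equivalent) was read immediately after pin transfer of compound or DMSO into medium (DMEM, 10% FBS) without cells.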
Test [12] is described as follows: qHTS assay to test for compound auto fluorescence at 535 nm (green) in HEK293 cell free culture (AID 720682). The gist of the method:
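DMEM + 10% FBS, cell-free; cpd or DMSO pinned in; Ex485/Em535 read; output as fluorescein-equivalent signal.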

Test [13] in a line: qHTS assay to test for compound auto fluorescence at 590 nm (red) in HEK293 cell free culture (AID 720683). The gist of the method: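 Red-channel autofluorescence of compounds in culture medium (DMEM, 10% FBS), no cells, measured at 540/590 nm. Rose Bengal sodium is the reference fluorophore for equivalence.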
The nature of test [14]: qHTS assay to test for compound auto fluorescence at 460 nm (blue) in HepG2 cell free culture (AID 720685). The gist of the method: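 Cell-free plates of MEM plus 10% FBS received 23 nL compound or DMSO vehicle; blue-channel (405/460 nm) intensity scored against triamterene as reference fluorophore.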
Test [15] is described as follows: qHTS assay to test for compound auto fluorescence at 535 nm (green) in HepG2 cell free culture (AID 720686).
Test [16] is described as follows: qHTS assay to test for compound auto fluorescence at 460 nm (blue) in HepG2 cells (AID 720687). The procedure, abridged: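 Blue-channel autofluorescence (Ex/Em 405/460 nm, triamterene-equivalent) was measured after 1 hr compound exposure at 37 C, 5% CO2. Cells were HepG2, plated overnight at 37 C in MEM plus 10% FBS.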
Test [17] has as its target Glucocorticoid receptor (Homo sapiens) (UniProt P04150). Description: qHTS assay to identify small molecule agonists of the glucocorticoid receptor (GR) signaling pathway (AID 720691; active = well fitted activation curve with a large enough effect in the signal ratio in the repeat runs, not every such curve was filed as active; the % refers to the signal ratio). The procedure, abridged: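 Cells: GR-bla HeLa, endogenous GR with stably integrated GRE-beta-lactamase reporter. Treatment 18 h, 37 C, compounds delivered in DMSO. Detection via LiveBLAzer B/G FRET substrate, 2 h RT, fluorescence intensity.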

For test [18] the target is unchanged. Description: qHTS assay to identify small molecule antagonists of the glucocorticoid receptor (GR) signaling pathway (AID 720692; active = well fitted inhibition curve with a large enough effect in the signal ratio in the repeat runs, not every such curve was filed as active; the % refers to the signal ratio). The procedure, abridged:
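Quantitative HTS in antagonist format: HeLa cells expressing endogenous GR and a stably integrated GRE-bla reporter, stimulated with 5 nM dexamethasone (final) alongside test compounds for 18 h.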

Test [19] is described as follows: qHTS assay for small molecule agonists of the p53 signaling pathway (AID 651631; calls by dose curve; also: nearly all actives have a fitted effect of over 15% in size). The procedure, abridged:
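Testing took place in human colorectal HCT-116 cells with stable p53RE-driven beta-lactamase. After 16 h of compound exposure at 37 °C, a FRET substrate was added and fluorescence recorded 2 h later.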

A short description of test [20]: qHTS assay to test for compound auto fluorescence at 590 nm (red) in HepG2 cell free culture (AID 720684). The procedure, abridged:
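Cell-free; medium MEM + 10% FBS; compound or DMSO added by pintool; read Ex 540/Em 590 nm; Rose Bengal sodium as red reference fluorophore.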

Chain of Glucocorticoid receptor (Homo sapiens) (P04150 whole entry, looked up): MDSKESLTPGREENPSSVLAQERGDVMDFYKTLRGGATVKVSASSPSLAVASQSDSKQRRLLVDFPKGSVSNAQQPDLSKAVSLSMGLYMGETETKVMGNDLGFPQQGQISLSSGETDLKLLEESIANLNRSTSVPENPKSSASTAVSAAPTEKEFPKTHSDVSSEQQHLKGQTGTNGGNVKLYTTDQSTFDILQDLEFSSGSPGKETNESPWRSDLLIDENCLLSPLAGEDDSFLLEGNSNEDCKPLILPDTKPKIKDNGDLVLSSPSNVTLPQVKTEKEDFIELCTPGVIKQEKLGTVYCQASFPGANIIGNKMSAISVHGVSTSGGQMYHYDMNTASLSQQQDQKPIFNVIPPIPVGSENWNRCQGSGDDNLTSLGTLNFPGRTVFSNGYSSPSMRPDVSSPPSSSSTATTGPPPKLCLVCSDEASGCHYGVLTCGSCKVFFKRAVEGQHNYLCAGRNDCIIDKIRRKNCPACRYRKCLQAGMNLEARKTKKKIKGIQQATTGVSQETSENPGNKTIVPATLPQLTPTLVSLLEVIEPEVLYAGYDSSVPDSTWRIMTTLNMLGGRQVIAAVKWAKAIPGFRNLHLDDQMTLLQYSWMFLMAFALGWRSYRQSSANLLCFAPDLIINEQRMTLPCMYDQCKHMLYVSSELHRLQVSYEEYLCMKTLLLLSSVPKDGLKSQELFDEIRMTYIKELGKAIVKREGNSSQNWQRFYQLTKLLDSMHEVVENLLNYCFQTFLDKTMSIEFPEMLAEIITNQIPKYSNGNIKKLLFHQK

In the case of `C=CC(=C)CCCC(C)(C)OC(C)=O`, the Potency result in [1], in [2], in test [3], in test [4], in [5] and in [8] was “inactive” throughout. Further, the Potency entry in test [11], in test [14], in [16], in test [17] and in [18] was “inactive” throughout. The result in test [6], in [7], in [9], in test [10], in test [12] and in [13] was inactive. For the same compound, the call in [15] was inactive.
`CC(C)(C)C(=O)C(Oc1ccc(Cl)cc1)n1ccnc1` (configuration not stated): the Potency entry in test [19], in test [1], in test [3], in [4], in [8] and in [14] was “inactive” each time. For the same compound, the Potency result in [16] was “inactive”. For the same compound, the call in test [6], in test [7], in [9], in test [10], in test [12] and in test [13] was inactive. The compound was classed as inactive in [20] and in test [15].
For the compound `O=C(C(=O)c1ccccc1)c1ccccc1`, the Potency entry in test [19], in [2], in [3], in test [4], in test [8] and in test [11] was “inactive” throughout. Besides, the Potency entry in test [14], in test [16] and in [18] was “inactive” throughout. Moreover, the result in test [6], in test [7], in [9], in test [10], in test [12] and in test [13] was inactive. Besides, the result in test [20] and in test [15] was inactive.
Consider `Brc1cc(-c2ccc(Br)c(Br)c2Br)cc(Br)c1Br`, for which the Potency result in test [1], in test [2], in [3], in [4], in test [8] and in [11] was “inactive” throughout. The Potency entry in [14], in test [16] and in test [17] was “inactive” each time. Also, the result in [6], in test [9], in test [10], in test [12], in test [13] and in test [20] was inactive. In test [15], the call was inactive.
Turning to `CCN(Cc1cccc(S(=O)(=O)O)c1)c1ccc(C(=C2C=CC(=[N+](CC)Cc3cccc(S(=O)(=O)[O-])c3)C=C2)c2ccccc2)cc1`, the Potency result in test [1], in [2], in test [3], in test [4], in test [8] and in test [11] was “inactive” throughout. Moreover, the Potency entry in test [14] and in test [16] was “inactive” each time. Further, the outcome in test [6], in [7], in test [9], in test [10], in test [12] and in [13] was inactive. The compound was called inactive in test [20] and in [15].
On to `CCc1nn(CCCN2CCN(c3cccc(Cl)c3)CC2)c(=O)n1CCOc1ccccc1`, for which the Potency entry in [1], in test [4], in [8], in [11], in test [14] and in test [16] was “inactive” each time. The Potency in test [2] was 26.6 µM (active) and inactive. The compound was called inactive in test [6], in test [9], in test [10], in [12], in [13] and in [20]. Further, the outcome in test [15] was inactive.
Consider `Cc1cc(S(=O)(=O)O)ccc1N=Nc1c(O)ccc2ccccc12`, for which the Potency result in test [1], in test [2], in [4], in test [8], in test [11] and in test [14] was “inactive” each time. Moreover, the Potency entry in [16] was “inactive”. Further, in [3], the Potency was 48.6 µM (active). Moreover, the result in test [6], in test [7], in [9], in test [10], in [12] and in test [13] was inactive. Besides, the outcome in test [20] and in [15] was inactive.
